Data from PubChem BioAssay AID1159580 (chemical genetic matrix, 2015).
In all, about 5,500 compounds went through this assay and about 2,000 (36%) were called active. Another 18% or so got no clear call; they are omitted. Rule as the data show it: active = normalized growth mostly below about 0.91 (no sharp cut-off); inconclusive = no clear call, values can overlap the other calls; inactive = mostly above about 0.92. The list shows a part of the results.

Test: chemical genetic growth profiling, strain panel (AID 1159580);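 also: tested at 20 µM; growth read once vehicle control cultures reached saturation at 30 °C; 1 = growth at the plate median or of vehicle wells; lower values mean less growth of the strain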
Settings: growth OD
[1] = S. cerevisiae deletion strains, locus YAL013W, strain DEP1, active compounds read low
[2] = S. cerevisiae deletion strains, locus YAL040C, strain CLN3, active compounds read low
[3] = S. cerevisiae deletion strains, locus YCL061C, strain MRC1 (second series), active compounds read low
[4] = S. cerevisiae deletion strains, locus YDR150W, strain NUM1, active compounds read low
[5] = S. cerevisiae deletion strains, locus YDR363W, strain ESC2, active compounds read low
[6] = S. cerevisiae deletion strains, locus YER002W, strain NOP16, active compounds read low
[7] = S. cerevisiae deletion strains, locus YJR075W, strain HOC1, active compounds read low
[8] = S. cerevisiae deletion strains, locus YMR307W, strain GAS1, active compounds read low
[9] = S. cerevisiae deletion strains, locus YNL128W, strain TEP1, active compounds read low
[10] = S. cerevisiae deletion strains, locus YNL175C, strain NOP13, active compounds read low
[11] = S. cerevisiae deletion strains, locus YNL197C, strain WHI3, active compounds read low
[12] = S. cerevisiae deletion strains, locus YNL224C, strain SQS1, active compounds read low
[13] = S. cerevisiae deletion strains, locus YOR083W, strain WHI5 (second series), active compounds read low
[14] = S. cerevisiae deletion strains, locus YPL055C, strain LGE1, active compounds read low
[15] = S. cerevisiae deletion strains, locus YPL241C, strain CIN2, active compounds read low
[16] = S. cerevisiae deletion strains, locus YBR021W, strain FUR4, active compounds read low
[17] = S. cerevisiae deletion strains, locus YBR229C, strain ROT2, active compounds read low
[18] = S. cerevisiae deletion strains, locus YCL029C, strain bik1, active compounds read low
[19] = S. cerevisiae deletion strains, locus YDL035C, strain GPR1, active compounds read low
[20] = S. cerevisiae deletion strains, locus YDL074C, strain BRE1, active compounds read low
[21] = S. cerevisiae deletion strains, locus YDL101C, strain DUN1, active compounds read low
[22] = S. cerevisiae deletion strains, locus YDL185W, strain tfp1, active compounds read low
[23] = S. cerevisiae deletion strains, locus YDL192W, strain arf1, active compounds read low
[24] = S. cerevisiae deletion strains, locus YDR101C, strain arx1, active compounds read low
[25] = S. cerevisiae deletion strains, locus YDR162C, strain NBP2, active compounds read low
[26] = S. cerevisiae deletion strains, locus YDR318W, strain mcm21, active compounds read low
[27] = S. cerevisiae deletion strains, locus YDR388W, active compounds read low
[28] = S. cerevisiae deletion strains, locus YDR502C, strain sam2, active compounds read low
[29] = S. cerevisiae deletion strains, locus YER110C, active compounds read low
[30] = S. cerevisiae deletion strains, locus YER155C, strain BEM2, active compounds read low
[31] = S. cerevisiae deletion strains, locus YER167W, strain BCK2, active compounds read low
[32] = S. cerevisiae deletion strains, locus YGL078C, strain dbp3, active compounds read low
[33] = S. cerevisiae deletion strains, locus YGL086W, strain mad1, active compounds read low
[34] = S. cerevisiae deletion strains, locus YGL248W, strain PDE1, active compounds read low
[35] = S. cerevisiae deletion strains, locus YGR078C, strain PAC10, active compounds read low
[36] = S. cerevisiae deletion strains, locus YGR135W, strain pre9, active compounds read low
[37] = S. cerevisiae deletion strains, locus YGR252W, strain gcn5, active compounds read low
[38] = S. cerevisiae deletion strains, locus YHR079C, strain IRE1 (second series), active compounds read low
[39] = S. cerevisiae deletion strains, locus YHR094C, strain hxt1, active compounds read low
[40] = S. cerevisiae deletion strains, locus YHR129C, strain ARP1, active compounds read low
[41] = S. cerevisiae deletion strains, locus YHR200W, strain rpn10, active compounds read low
[42] = S. cerevisiae deletion strains, locus YIL066C, strain RNR3, active compounds read low
[43] = S. cerevisiae deletion strains, locus YIL073C, strain SPO22, active compounds read low
[44] = S. cerevisiae deletion strains, locus YIL125W, strain kgd1, active compounds read low
[45] = S. cerevisiae deletion strains, locus YIR030C, strain dcg1, active compounds read low
[46] = S. cerevisiae deletion strains, locus YJL095W, strain BCK1, active compounds read low
[47] = S. cerevisiae deletion strains, locus YJL134W, strain LCB3, active compounds read low
[48] = S. cerevisiae deletion strains, locus YJL168C, strain set2, active compounds read low
[49] = S. cerevisiae deletion strains, locus YJL187C, strain SWE1 (second series), active compounds read low
[50] = S. cerevisiae deletion strains, locus YKL009W, strain mrt4, active compounds read low
[51] = S. cerevisiae deletion strains, locus YKL068W, active compounds read low
[52] = S. cerevisiae deletion strains, locus YKL085W, strain MDH1 (second series), active compounds read low
[53] = S. cerevisiae deletion strains, locus YKL085W, strain MDH1, active compounds read low
[54] = S. cerevisiae deletion strains, locus YKL190W, strain CNB1, active compounds read low
[55] = S. cerevisiae deletion strains, locus YKR001C, strain vps1, active compounds read low
[56] = S. cerevisiae deletion strains, locus YLR039C, strain RIC1, active compounds read low
[57] = S. cerevisiae deletion strains, locus YLR058C, strain SHM2, active compounds read low
[58] = S. cerevisiae deletion strains, locus YLR102C, strain apc9, active compounds read low
[59] = S. cerevisiae deletion strains, locus YLR262C, strain YPT6, active compounds read low
[60] = S. cerevisiae deletion strains, locus YLR268W, strain sec22, active compounds read low
[61] = S. cerevisiae deletion strains, locus YLR330W, strain CHS5, active compounds read low
[62] = S. cerevisiae deletion strains, locus YLR342W, strain FKS1 (second series), active compounds read low
[63] = S. cerevisiae deletion strains, locus YLR371W, strain rom2, active compounds read low
[64] = S. cerevisiae deletion strains, locus YLR418C, strain cdc73, active compounds read low
[65] = S. cerevisiae deletion strains, locus YML016C, strain PPZ1, active compounds read low
[66] = S. cerevisiae deletion strains, locus YML032C, strain rad52, active compounds read low
[67] = S. cerevisiae deletion strains, locus YML124C, strain tub3, active compounds read low
[68] = S. cerevisiae deletion strains, locus YMR078C, strain ctf18, active compounds read low
[69] = S. cerevisiae deletion strains, locus YMR223W, strain ubp8, active compounds read low
[70] = S. cerevisiae deletion strains, locus YNL067W, strain RPL9B, active compounds read low
[71] = S. cerevisiae deletion strains, locus YNL153C, strain GIM3, active compounds read low
[72] = S. cerevisiae deletion strains, locus YNL233W, strain BNI4, active compounds read low
[73] = S. cerevisiae deletion strains, locus YNL250W, strain rad50, active compounds read low
[74] = S. cerevisiae deletion strains, locus YNL271C, strain bni1, active compounds read low
[75] = S. cerevisiae deletion strains, locus YNL298W, strain CLA4, active compounds read low
[76] = S. cerevisiae deletion strains, locus YNL307C, strain MCK1, active compounds read low
[77] = S. cerevisiae deletion strains, locus YNR052C, strain pop2, active compounds read low
[78] = S. cerevisiae deletion strains, locus YOL006C, strain TOP1, active compounds read low
[79] = S. cerevisiae deletion strains, locus YOL012C, strain htz1
[80] = S. cerevisiae deletion strains, locus YOL147C, strain pex11, active compounds read low
[81] = S. cerevisiae deletion strains, locus YOR061W, strain CKA2, active compounds read low
[82] = S. cerevisiae deletion strains, locus YOR069W, strain VPS5, active compounds read low
[83] = S. cerevisiae deletion strains, locus YOR136W, strain idh2, active compounds read low
[84] = S. cerevisiae deletion strains, locus YOR144C, strain elg1, active compounds read low
[85] = S. cerevisiae deletion strains, locus YOR184W, strain ser1, active compounds read low
[86] = S. cerevisiae deletion strains, locus YOR316C, strain cot1, active compounds read low
[87] = S. cerevisiae deletion strains, locus YPR119W, strain clb2, active compounds read low
[88] = S. cerevisiae deletion strains, locus YPR141C, strain kar3, active compounds read low
[89] = S. cerevisiae deletion strains, locus YPR163C, strain tif3, active compounds read low
[90] = S. cerevisiae deletion strains, locus YPR167C, strain met16, active compounds read low
[91] = S. cerevisiae deletion strains, strain wtn01, active compounds read low

Measured: normalized growth

C[C@]12CCC3C(CC[C@H]4C[C@H](O)CC[C@]34C)C1CC[C@@H]2C(=O)CO (some centres not stated)
inactive: [1] 1.02 | [2] 1.08 | [3] 1.01 | [4] 1.03 | [5] 1.02 | [6] 1.02 | [7] 1.06 | [8] 0.939 | [9] 1.02 | [10] 1.04 | [11] 1.02 | [12] 0.995 | [13] 1.01 | [14] 1.03 | [15] 1.03

C[C@]12CCC3C(CC[C@H]4C[C@@H](O)CC[C@]34C)C1CC[C@@H]2O (some centres not stated)
active: [37] 0.764 | [50] 0.793 | [56] 0.644 | [59] 0.507 | [75] 0.895 | [77] 0.88 | [85] 0.836
inactive: [1] 1 | [16] 1.01 | [17] 1.03 | [18] 0.968 | [19] 0.864 | [20] 0.991 | [21] 1.01 | S. cerevisiae deletion strains, locus YDL134C, strain PPH21, active compounds read low 1.02 | [22] 0.988 | [23] 0.996 | [24] 1.01 | [4] 1.02 | [25] 0.958 | [26] 0.972 | [27] 1.03 | [28] 1.01 | S. cerevisiae deletion strains, locus YEL061C, strain CIN8, active compounds read low 1.03 | [29] 1.01 | [30] 1.04 | [31] 0.986 | [32] 0.973 | [33] 0.954 | [34] 1.02 | [35] 1 | [36] 0.973 | S. cerevisiae deletion strains, locus YGR229C, strain SMI1, active compounds read low 1.02 | S. cerevisiae deletion strains, locus YHR030C, strain SLT2, active compounds read low 1.04 | [38] 0.993 | [39] 1.02 | [40] 1.03 | [41] 0.985 | [42] 0.953 | [43] 0.91 | [44] 1.02 | [45] 1.03 | [46] 1.01 | [47] 1.02 | [48] 1.03 | [49] 1 | S. cerevisiae deletion strains, locus YJR043C, strain POL32, active compounds read low 0.965 | [7] 1.04 | [51] 1.02 | [52] 1.02 | [53] 1.02 | [54] 1.02 | [55] 0.964 | [57] 1.02 | [58] 1.02 | [60] 0.997 | [61] 1.03 | [62] 0.87 | [63] 0.994 | [64] 1.13 | [65] 1.03 | [66] 0.931 | [67] 1.03 | [68] 1.03 | [69] 0.953 | S. cerevisiae deletion strains, locus YMR263W, strain SAP30, active compounds read low 1.01 | [8] 1.02 | [70] 0.938 | [9] 1.01 | [71] 1.03 | [72] 1.02 | [73] 0.968 | [74] 1 | [76] 0.954 | S. cerevisiae deletion strains, locus YNL322C, strain KRE1, active compounds read low 1.03 | [78] 1.07 | [79] 1.81 | [80] 1.04 | [81] 0.99 | [82] 1.02 | [83] 1.02 | [84] 1.01 | [86] 1.03 | [14] 1.01 | [15] 1.02 | [87] 1.04 | [88] 1.04 | [89] 1.01 | [90] 1.02 | [91] 0.989 | S. cerevisiae strains, strain wild type, active compounds read low 0.99

CC(=O)[C@H]1CCC2C3CC[C@H]4C[C@H](O)CC[C@]4(C)C3CC[C@@]21C (some centres not stated)
inactive: [1] 1.01 | [2] 0.979 | [3] 1 | [5] 1.04 | [6] 1 | [35] 1.01 | [8] 0.935 | [9] 1.01 | [71] 0.944 | [10] 0.993 | [11] 1.01 | [12] 1 | [13] 1 | [14] 0.98

C[C@]12CCC3C(CC[C@H]4C[C@H](O)CC[C@]34C)C1CC[C@@H]2O (some centres not stated)
active: [16] 0.803 | [25] 0.628 | [28] 0.899 | [32] 0.844 | [34] 0.882 | [36] 0.858 | [37] 0.756 | [46] 0.721 | [50] 0.813 | [55] 0.83 | [56] 0.538 | [59] 0.421 | [61] 0.891 | [75] 0.893 | [76] 0.885 | [77] 0.884 | [85] 0.82 | [89] 0.844
inactive: [17] 1.01 | [18] 0.948 | [19] 0.883 | [20] 0.929 | [21] 0.938 | [22] 0.978 | [23] 0.965 | [24] 0.991 | [26] 0.948 | [27] 0.994 | [29] 1.01 | [30] 1.01 | [31] 1.02 | [33] 0.951 | [35] 0.908 | [38] 1.01 | [39] 1 | [40] 0.968 | [41] 0.987 | [42] 1 | [43] 0.875 | [44] 0.993 | [45] 0.991 | [47] 1.01 | [48] 1 | [49] 0.882 | [7] 0.981 | [51] 0.988 | [52] 1.01 | [53] 1.01 | [54] 1.02 | [57] 0.944 | [58] 1 | [60] 0.974 | [62] 0.814 | [63] 1.05 | [64] 0.894 | [65] 0.989 | [66] 0.924 | [67] 1.01 | [68] 0.988 | [69] 0.936 | [8] 0.798 | [70] 0.876 | [72] 0.904 | [73] 0.912 | [74] 0.942 | [78] 0.926 | [79] 1.56 | [80] 1.01 | [81] 0.985 | [82] 0.957 | [83] 0.984 | [84] 0.994 | [86] 0.992 | [87] 0.992 | [88] 1.02 | [90] 0.956 | [91] 0.961
